Test results taken from PubChem BioAssay (NCATS).
Results filed as inconclusive are left out. The source made the active and inactive calls. Unless noted, calls follow the shape of the dose curve; as a rule, active = well fitted curve in the direction sought with a large enough effect; inconclusive = small, poorly fitted or top-dose-only effect, or another doubt; inactive = no such curve, though single readings can be large; an effect the other way counts as inactive or inconclusive.

How the values were obtained:
[1] = qHTS for Inhibitors of Plasmodium falciparum (DD2) proliferation (AID 504314);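 also: parasite DNA measured by SYBR Green fluorescence after red cell lysis; plate controls were DMSO vehicle for no effect and artemisinin wells for full effect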; conditions: P. falciparum Dd2 in erythrocytes, SYBR Green growth, 72 h; series mostly up to 6.11 µM
How it was run: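 Parasite proliferation measured as SYBR Green signal from Plasmodium DNA, mature erythrocytes lacking DNA. 72 h incubation, 37C; activity scaled between vehicle and 0.29 uM artemisinin, with correction from vehicle-only plates.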

[2] = qHTS for Inhibitors of Plasmodium falciparum (7G8) proliferation (AID 504316);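 also: 0% = DMSO vehicle and -100% = 0.29 µM artemisinin full kill; nearly all actives have a fitted effect of over 65% in size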; conditions: P. falciparum 7G8 in erythrocytes, SYBR Green DNA, 72 h; series mostly up to 6.7 µM
How it was run: (§1)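 Parasite growth measured as SYBR Green DNA fluorescence (ex 485, em 535 nm) after overnight lysis following 72 h culture at 37 °C, 0.3% parasitemia, 2.5% hematocrit. Values normalized against DMSO and 0.29 uM artemisinin controls, with plate-stack correction.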

[3] = qHTS for Inhibitors of Plasmodium falciparum (HB3) proliferation (AID 504318);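 also: 0% = DMSO vehicle and -100% = artemisinin control; nearly all actives have a fitted effect of over 60% in size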; conditions: P. falciparum HB3 in erythrocytes, SYBR Green DNA, 72 h; series mostly up to 7.21 µM
How it was run: as §1

[4] = qHTS for Inhibitors of Plasmodium falciparum (CP250) proliferation (AID 504320);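 also: plate controls were DMSO vehicle for no effect and 0.29 µM artemisinin control for full effect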; conditions: P. falciparum CP250 in erythrocytes, SYBR Green DNA, 72 h; series mostly up to 6.7 µM
How it was run: as §1

[5] = biological target: Atrial natriuretic peptide receptor 1 (Homo sapiens) (UniProt P16066); assay: Natriuretic polypeptide receptor (hNpr1) antagonism - Pilot CMLD screen (AID 1347052; calls by dose curve;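 also: HEK293 cells with hNpr1 stimulated by hNppA peptide at 0.1 nM; cGMP level read as GloSensor luciferase luminescence after agonist stimulation; % is scaled to controls: 0 for no effect and ±100 for the full control effect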); conditions: HEK293 hNpr1 GloSensor cGMP luminescence, ANP-stimulated; series mostly up to 9.22 µM
Chain of Atrial natriuretic peptide receptor 1 (Homo sapiens) (P16066 whole entry, looked up): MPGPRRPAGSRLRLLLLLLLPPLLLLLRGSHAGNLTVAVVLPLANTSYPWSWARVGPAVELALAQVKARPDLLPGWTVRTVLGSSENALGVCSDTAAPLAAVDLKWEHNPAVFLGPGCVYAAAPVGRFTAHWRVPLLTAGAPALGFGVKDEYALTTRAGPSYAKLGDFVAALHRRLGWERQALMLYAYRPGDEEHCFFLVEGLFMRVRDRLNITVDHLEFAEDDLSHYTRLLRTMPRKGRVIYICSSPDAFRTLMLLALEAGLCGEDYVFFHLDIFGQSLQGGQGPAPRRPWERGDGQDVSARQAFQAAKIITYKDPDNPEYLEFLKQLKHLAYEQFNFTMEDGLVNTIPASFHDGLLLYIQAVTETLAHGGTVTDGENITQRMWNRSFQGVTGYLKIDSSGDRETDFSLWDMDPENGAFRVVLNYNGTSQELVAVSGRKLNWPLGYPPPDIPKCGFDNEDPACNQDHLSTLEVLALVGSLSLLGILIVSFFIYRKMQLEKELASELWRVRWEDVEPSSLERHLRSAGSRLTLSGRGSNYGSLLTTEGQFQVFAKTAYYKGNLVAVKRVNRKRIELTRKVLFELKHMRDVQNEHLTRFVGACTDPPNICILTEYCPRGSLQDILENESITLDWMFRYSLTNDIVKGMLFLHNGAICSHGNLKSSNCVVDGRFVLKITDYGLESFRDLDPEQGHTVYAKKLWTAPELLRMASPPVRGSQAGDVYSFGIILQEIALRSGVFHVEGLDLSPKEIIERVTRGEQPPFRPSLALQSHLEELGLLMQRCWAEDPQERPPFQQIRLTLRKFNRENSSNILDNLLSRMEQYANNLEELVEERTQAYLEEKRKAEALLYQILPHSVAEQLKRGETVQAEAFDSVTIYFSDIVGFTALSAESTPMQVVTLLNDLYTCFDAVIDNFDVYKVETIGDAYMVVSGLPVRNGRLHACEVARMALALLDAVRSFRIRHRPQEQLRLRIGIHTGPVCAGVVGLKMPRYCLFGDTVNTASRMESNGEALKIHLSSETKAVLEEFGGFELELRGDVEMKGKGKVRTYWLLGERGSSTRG

[6] = biological target: Cytochrome P450 3A4 (Homo sapiens) (UniProt P08684); assay: qHTS Assay for Activators of Cytochrome P450 3A4 (AID 885); conditions: recombinant CYP3A4, Luciferin-PPXE luminescence, 60 min; series mostly up to 57.1 µM; also: nearly all actives have a fitted effect of over 65% in size
Chain of Cytochrome P450 3A4 (Homo sapiens) (P08684 whole entry, looked up): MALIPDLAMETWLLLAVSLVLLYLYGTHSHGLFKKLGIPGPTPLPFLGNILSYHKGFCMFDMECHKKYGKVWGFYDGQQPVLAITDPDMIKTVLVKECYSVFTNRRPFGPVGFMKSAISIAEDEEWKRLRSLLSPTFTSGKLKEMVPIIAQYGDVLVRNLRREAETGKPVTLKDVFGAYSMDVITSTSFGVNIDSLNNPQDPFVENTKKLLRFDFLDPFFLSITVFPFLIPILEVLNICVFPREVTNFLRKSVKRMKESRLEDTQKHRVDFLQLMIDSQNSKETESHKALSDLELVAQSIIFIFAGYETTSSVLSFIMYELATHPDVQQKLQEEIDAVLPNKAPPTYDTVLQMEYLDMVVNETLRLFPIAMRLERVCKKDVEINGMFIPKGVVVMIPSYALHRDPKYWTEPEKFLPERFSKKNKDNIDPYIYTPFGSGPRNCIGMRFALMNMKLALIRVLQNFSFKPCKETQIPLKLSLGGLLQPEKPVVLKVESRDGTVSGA
How it was run: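 Human CYP3A4 dealkylates Luciferin-PPXE to luciferin, which luciferase detection converts to light. Substrate was at its KM (25uM), buffer 200mM KPO4, reaction 60 min at RT.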

[7] = biological target: Cytochrome P450 2C19 (Homo sapiens) (UniProt P33261); assay: qHTS Assay for Inhibitors and Substrates of Cytochrome P450 2C19 (AID 899); conditions: recombinant CYP2C19, luciferin-H EGE luminescence; series mostly up to 57.1 µM; also: nearly all actives have a fitted effect of over 60% in size; also: potency is read from the fitted curve at half-maximal effect; as to activity, negative = inhibition: % is scaled to controls: 0 for no effect and ±100 for the full control effect
Chain of Cytochrome P450 2C19 (Homo sapiens) (P33261 whole entry, looked up): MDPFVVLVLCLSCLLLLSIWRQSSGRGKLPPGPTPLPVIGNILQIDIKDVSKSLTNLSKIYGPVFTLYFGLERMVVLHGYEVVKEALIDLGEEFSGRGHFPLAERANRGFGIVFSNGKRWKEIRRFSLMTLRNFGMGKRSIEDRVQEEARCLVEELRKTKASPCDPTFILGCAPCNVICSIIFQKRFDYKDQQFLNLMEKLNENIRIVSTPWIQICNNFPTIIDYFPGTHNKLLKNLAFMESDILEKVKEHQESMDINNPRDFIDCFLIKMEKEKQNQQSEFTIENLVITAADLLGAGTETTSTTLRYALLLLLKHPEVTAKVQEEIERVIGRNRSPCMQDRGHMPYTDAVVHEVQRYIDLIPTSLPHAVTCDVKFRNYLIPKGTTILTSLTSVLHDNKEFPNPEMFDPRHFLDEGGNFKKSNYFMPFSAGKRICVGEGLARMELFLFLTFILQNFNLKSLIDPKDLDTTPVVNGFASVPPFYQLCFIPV
How it was run: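 5 nM human CYP2C19 with 10uM Luciferin-H EGE (at KM) in 50mM KPO4, compound preincubated 10 min at 37C, then NADPH regeneration for 60 min at 37C. Luciferin read by luminescence after detection reagent; normalized to 57uM ketoconazole as full inhibition.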

[8] = qHTS Assay for Identification of Small Molecule Agonists for Hypoxia Response Element Signaling Pathway (AID 914; active = well fitted activation curve with a large enough effect in the signal ratio, with a control signal flat, not every such curve was filed as active; the % refers to the signal ratio; also: % of control where 0% means no effect); conditions: ME-180 (cervical carcinoma) HRE-bla reporter, beta-lactamase ratio, CoCl2, 17 h; hits give high values
How it was run: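 AC50 values come from titration-series %Activity, taken as the 460/530nm ratio of CCF4 fluorescence (excitation 405nm). CellSensor HRE-bla ME-180 cells were treated 17 hours at 37 C with compound plus an EC50 level of CoCl2.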

[9] = biological target: Cytochrome P450 2C9 (Homo sapiens) (UniProt P11712); assay: qHTS Assay for Inhibitors and Substrates of Cytochrome P450 2C9 (AID 883); conditions: recombinant CYP2C9, luciferin-H luminescence, 60 min; series mostly up to 57.1 µM; also: % is scaled to controls: 0 for no effect and ±100 for the full control effect; nearly all actives have a fitted effect of over 60% in size
Chain of Cytochrome P450 2C9 (Homo sapiens) (P11712 whole entry, looked up): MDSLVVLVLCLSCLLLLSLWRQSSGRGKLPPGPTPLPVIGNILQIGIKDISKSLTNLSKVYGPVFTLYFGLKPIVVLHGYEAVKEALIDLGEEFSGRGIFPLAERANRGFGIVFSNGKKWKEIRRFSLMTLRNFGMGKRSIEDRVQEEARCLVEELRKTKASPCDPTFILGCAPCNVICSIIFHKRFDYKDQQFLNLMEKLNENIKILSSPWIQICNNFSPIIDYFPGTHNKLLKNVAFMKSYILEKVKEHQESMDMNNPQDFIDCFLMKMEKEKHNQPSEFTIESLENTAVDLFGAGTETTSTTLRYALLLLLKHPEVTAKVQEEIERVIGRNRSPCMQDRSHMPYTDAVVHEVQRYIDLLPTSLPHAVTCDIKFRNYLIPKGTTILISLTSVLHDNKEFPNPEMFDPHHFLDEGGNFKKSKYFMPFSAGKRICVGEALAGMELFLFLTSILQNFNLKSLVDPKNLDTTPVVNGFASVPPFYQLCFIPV
How it was run: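 Human CYP2C9 (10nM) with Luciferin-H at 100uM (its KM) in 25mM KPO4; compound preincubated 10 min at 37C, then NADPH regeneration for 60 min at 37C. Luciferin read by luminescence after detection reagent; normalized to 57uM sulphaphenazole as full inhibition.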

[10] = biological target: Cytochrome P450 3A4 (Homo sapiens) (UniProt P08684); assay: qHTS Assay for Inhibitors and Substrates of Cytochrome P450 3A4 (AID 884); conditions: recombinant CYP3A4, Luciferin-PPXE luminescence; series mostly up to 57.1 µM; also: % is scaled to controls: 0 for no effect and ±100 for the full control effect; nearly all actives have a fitted effect of over 50% in size
How it was run: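 Luminescent readout of luciferin produced by CYP3A4 (20 nM) dealkylation of Luciferin-PPXE, 25 uM (its KM). NADPH-driven reaction ran 60 min at RT after 10 min compound preincubation; data scaled to 57 uM ketoconazole as 100% inhibition.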

[11] = biological target: Cytochrome P450 2D6 (Homo sapiens) (UniProt P10635); assay: qHTS Assay for Inhibitors and Substrates of Cytochrome P450 2D6 (AID 891); conditions: recombinant CYP2D6, luciferin-ME EGE luminescence; series mostly up to 57.1 µM;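 also: luciferin methyl ether substrate demethylated by CYP2D6 with NADPH regeneration; % is scaled to controls: 0 for no effect and ±100 for the full control effect; nearly all actives have a fitted effect of over 60% in size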
Chain of Cytochrome P450 2D6 (Homo sapiens) (P10635 whole entry, looked up): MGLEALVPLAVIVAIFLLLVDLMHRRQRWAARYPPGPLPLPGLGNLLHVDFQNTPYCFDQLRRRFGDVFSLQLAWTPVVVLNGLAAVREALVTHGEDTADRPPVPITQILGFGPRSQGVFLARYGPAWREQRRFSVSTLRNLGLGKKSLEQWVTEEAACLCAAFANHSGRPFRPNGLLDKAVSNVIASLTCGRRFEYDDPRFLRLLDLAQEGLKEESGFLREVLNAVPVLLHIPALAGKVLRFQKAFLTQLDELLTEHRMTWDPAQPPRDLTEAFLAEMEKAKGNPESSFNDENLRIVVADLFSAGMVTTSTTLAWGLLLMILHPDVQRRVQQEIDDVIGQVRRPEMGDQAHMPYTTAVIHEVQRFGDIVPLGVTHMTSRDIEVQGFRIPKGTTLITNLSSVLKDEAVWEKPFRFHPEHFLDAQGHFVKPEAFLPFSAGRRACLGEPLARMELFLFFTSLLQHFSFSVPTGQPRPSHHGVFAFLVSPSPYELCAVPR
How it was run: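 Luminescent read-out of luciferin formed by 5 nM human CYP2D6 demethylating 30 uM Luciferin-ME EGE (Km level) over 60 min at room temperature after NADPH regeneration addition. Data normalized to full inhibition by 1.43 uM quinidine.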

CCN1C(=O)NC(CCc2ccccc2)C(C(=O)OC)=C1C (stereo unspecified)
inactive: Potency [1] | Potency [2] | Potency [3] | Potency [4] | Potency [5]

COC(=O)N[C@H](C[N+](=O)[O-])C(C)(C)C
inactive: Potency [1] | Potency [2] | Potency [3] | Potency [4] | Potency [5]

C[C@@H]1CC[C@H]2C(=O)NC[C@@H](O)CN2[C@@H]1c1ccc(Br)cc1
active: Potency [7] 2 µM
inactive: activity change, positive = activation [6] -42.5% [at 11.4 µM] | activation [8] -3.48% | Potency [1] | Potency [2] | Potency [3] | Potency [4] | Potency [5]

COC(=O)C(C(C)=O)C(=O)C(Cc1ccccc1)NC(=O)OCc1ccccc1 (stereo unspecified)
inactive: activity change, negative = inhibition [9] 2.74% [at 11.4 µM] | activity change, negative = inhibition [10] -19.6% [at 11.4 µM] | activity change, negative = inhibition [11] -1.19% [at 11.4 µM] | activity, negative = inhibition [7] -11.9% [at 11.4 µM] | Potency [1] | Potency [2] | Potency [3] | Potency [4] | Potency [5]

O=C1CCCC=C1C(O)COCc1ccccc1 (stereo unspecified)
inactive: Potency [1] | Potency [2] | Potency [3] | Potency [4] | Potency [5]

CC(C)[C@@H](OCc1ccccc1)[C@H](C)C=NOC[C@@H](O)[C@H]1O[C@@H]2OC(C)(C)O[C@H]2[C@@H]1O
inactive: Potency [1] | Potency [2] | Potency [3] | Potency [4] | Potency [5]

C=CCOC(=O)NC(c1ccc(F)c(F)c1)C(C(C)=O)C(=O)OC (stereo unspecified)
inactive: Potency [1] | Potency [2] | Potency [3] | Potency [4] | Potency [5]

O=C1CCC=C1C(O)c1ccc2c(c1)OCO2 (stereo unspecified)
inactive: Potency [1] | Potency [2] | Potency [4] | Potency [5]
